From PMC11006913

What was measured:
NKX3-2 [1] = molecular target: NKX3-2 (Homo sapiens, UniProt P78367 192-278, P234S); assay: PBM; 200 nM protein, PBS; conditions: dsDNA, one strand shown
NKX3-2 [2] = molecular target: NKX3-2 (Homo sapiens, UniProt P78367 192-278); assay: PBM; 200 nM protein, PBS; conditions: dsDNA, one strand shown
Sequence of NKX3-2 (Homo sapiens, UniProt P78367 192-278) (P78367 192-278): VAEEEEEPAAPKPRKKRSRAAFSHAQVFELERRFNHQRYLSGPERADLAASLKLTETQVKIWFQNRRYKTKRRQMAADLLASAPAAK

Sequence of NKX3-2 (Homo sapiens, UniProt P78367 192-278, P234S) (P78367 192-278 P234S): as the sequence (P78367 192-278) above, with P43S counted along it

Row | Sequence | binding signal (NKX3-2 [1]) | binding signal (NKX3-2 [2])
1 | GAGTGACA | 11.4 upbm affinity estimate (log intensity, higher = more binding, comparable within an allelic series) | 11.5 upbm affinity estimate (log intensity, higher = more binding, comparable within an allelic series)
2 | GGTCAAAC | 10.5 upbm affinity estimate (log intensity, higher = more binding, comparable within an allelic series) | 10.5 upbm affinity estimate (log intensity, higher = more binding, comparable within an allelic series)
3 | CCCACGGG | 10.3 upbm affinity estimate (log intensity, higher = more binding, comparable within an allelic series) | 10.3 upbm affinity estimate (log intensity, higher = more binding, comparable within an allelic series)
4 | GAAGTGCC | 12.8 upbm affinity estimate (log intensity, higher = more binding, comparable within an allelic series) | 12.9 upbm affinity estimate (log intensity, higher = more binding, comparable within an allelic series)
5 | GACGAACC | 10.6 upbm affinity estimate (log intensity, higher = more binding, comparable within an allelic series) | 10.5 upbm affinity estimate (log intensity, higher = more binding, comparable within an allelic series)
6 | CCAGACCA | 10.6 upbm affinity estimate (log intensity, higher = more binding, comparable within an allelic series) | 10.5 upbm affinity estimate (log intensity, higher = more binding, comparable within an allelic series)
7 | CGTGGGAA | 10.6 upbm affinity estimate (log intensity, higher = more binding, comparable within an allelic series) | 10.6 upbm affinity estimate (log intensity, higher = more binding, comparable within an allelic series)
8 | AGCCTGGA | 10.6 upbm affinity estimate (log intensity, higher = more binding, comparable within an allelic series) | 10.6 upbm affinity estimate (log intensity, higher = more binding, comparable within an allelic series)
9 | CCCCGCAA | 10.7 upbm affinity estimate (log intensity, higher = more binding, comparable within an allelic series) | 10.7 upbm affinity estimate (log intensity, higher = more binding, comparable within an allelic series)
10 | ACACACCG | 10.6 upbm affinity estimate (log intensity, higher = more binding, comparable within an allelic series) | 10.6 upbm affinity estimate (log intensity, higher = more binding, comparable within an allelic series)
11 | GAGTGCAC | 12.2 upbm affinity estimate (log intensity, higher = more binding, comparable within an allelic series) | 12.4 upbm affinity estimate (log intensity, higher = more binding, comparable within an allelic series)
12 | CCGCGGCA | 10.5 upbm affinity estimate (log intensity, higher = more binding, comparable within an allelic series) | 10.5 upbm affinity estimate (log intensity, higher = more binding, comparable within an allelic series)
13 | GCACCCAA | 10.6 upbm affinity estimate (log intensity, higher = more binding, comparable within an allelic series) | 10.6 upbm affinity estimate (log intensity, higher = more binding, comparable within an allelic series)
14 | CAAAGTGG | 12.8 upbm affinity estimate (log intensity, higher = more binding, comparable within an allelic series) | 12.9 upbm affinity estimate (log intensity, higher = more binding, comparable within an allelic series)
15 | GGCTCCCC | 10.6 upbm affinity estimate (log intensity, higher = more binding, comparable within an allelic series) | 10.6 upbm affinity estimate (log intensity, higher = more binding, comparable within an allelic series)
16 | ATCCGAGC | 10.6 upbm affinity estimate (log intensity, higher = more binding, comparable within an allelic series) | 10.6 upbm affinity estimate (log intensity, higher = more binding, comparable within an allelic series)
17 | AAGTAGGT | 11.7 upbm affinity estimate (log intensity, higher = more binding, comparable within an allelic series) | 11.8 upbm affinity estimate (log intensity, higher = more binding, comparable within an allelic series)
18 | TCTGGGCA | 10.6 upbm affinity estimate (log intensity, higher = more binding, comparable within an allelic series) | 10.6 upbm affinity estimate (log intensity, higher = more binding, comparable within an allelic series)
19 | AGACCACT | 12 upbm affinity estimate (log intensity, higher = more binding, comparable within an allelic series) | 12.1 upbm affinity estimate (log intensity, higher = more binding, comparable within an allelic series)
20 | AGTGGAGA | 11.7 upbm affinity estimate (log intensity, higher = more binding, comparable within an allelic series) | 11.7 upbm affinity estimate (log intensity, higher = more binding, comparable within an allelic series)

Row | Sequence | binding signal (NKX3-2 [1]) | binding signal (NKX3-2 [2])
21 | GGCGCGCA | 10.6 upbm affinity estimate (log intensity, higher = more binding, comparable within an allelic series) | 10.6 upbm affinity estimate (log intensity, higher = more binding, comparable within an allelic series)
22 | CAAAGAGG | 11.9 upbm affinity estimate (log intensity, higher = more binding, comparable within an allelic series) | 12 upbm affinity estimate (log intensity, higher = more binding, comparable within an allelic series)
23 | CGGCTGGC | 10.4 upbm affinity estimate (log intensity, higher = more binding, comparable within an allelic series) | 10.4 upbm affinity estimate (log intensity, higher = more binding, comparable within an allelic series)
24 | ACTCTGAT | 11.5 upbm affinity estimate (log intensity, higher = more binding, comparable within an allelic series) | 11.6 upbm affinity estimate (log intensity, higher = more binding, comparable within an allelic series)
25 | AAAGTGGC | 12.6 upbm affinity estimate (log intensity, higher = more binding, comparable within an allelic series) | 12.6 upbm affinity estimate (log intensity, higher = more binding, comparable within an allelic series)
26 | CTGGCAAG | 10.5 upbm affinity estimate (log intensity, higher = more binding, comparable within an allelic series) | 10.5 upbm affinity estimate (log intensity, higher = more binding, comparable within an allelic series)
27 | AAGGGCCT | 11.9 upbm affinity estimate (log intensity, higher = more binding, comparable within an allelic series) | 12 upbm affinity estimate (log intensity, higher = more binding, comparable within an allelic series)
28 | GGACCCGA | 10.6 upbm affinity estimate (log intensity, higher = more binding, comparable within an allelic series) | 10.6 upbm affinity estimate (log intensity, higher = more binding, comparable within an allelic series)
29 | AAAGTGGA | 12.6 upbm affinity estimate (log intensity, higher = more binding, comparable within an allelic series) | 12.6 upbm affinity estimate (log intensity, higher = more binding, comparable within an allelic series)
30 | AGTGCACT | 12.3 upbm affinity estimate (log intensity, higher = more binding, comparable within an allelic series) | 12.6 upbm affinity estimate (log intensity, higher = more binding, comparable within an allelic series)
31 | GAGTACAC | 12.1 upbm affinity estimate (log intensity, higher = more binding, comparable within an allelic series) | 12.2 upbm affinity estimate (log intensity, higher = more binding, comparable within an allelic series)
32 | GAGGCAGC | 10.4 upbm affinity estimate (log intensity, higher = more binding, comparable within an allelic series) | 10.4 upbm affinity estimate (log intensity, higher = more binding, comparable within an allelic series)
33 | AGCCGCGC | 10.5 upbm affinity estimate (log intensity, higher = more binding, comparable within an allelic series) | 10.5 upbm affinity estimate (log intensity, higher = more binding, comparable within an allelic series)
34 | ACGGCAGC | 10.6 upbm affinity estimate (log intensity, higher = more binding, comparable within an allelic series) | 10.5 upbm affinity estimate (log intensity, higher = more binding, comparable within an allelic series)
35 | CCAGGCAA | 10.7 upbm affinity estimate (log intensity, higher = more binding, comparable within an allelic series) | 10.6 upbm affinity estimate (log intensity, higher = more binding, comparable within an allelic series)
36 | CCTGGCCG | 10.5 upbm affinity estimate (log intensity, higher = more binding, comparable within an allelic series) | 10.5 upbm affinity estimate (log intensity, higher = more binding, comparable within an allelic series)
37 | AAACCGCG | 10.5 upbm affinity estimate (log intensity, higher = more binding, comparable within an allelic series) | 10.5 upbm affinity estimate (log intensity, higher = more binding, comparable within an allelic series)
38 | CGACGGCC | 10.7 upbm affinity estimate (log intensity, higher = more binding, comparable within an allelic series) | 10.6 upbm affinity estimate (log intensity, higher = more binding, comparable within an allelic series)
39 | ACCAGGCT | 10.6 upbm affinity estimate (log intensity, higher = more binding, comparable within an allelic series) | 10.6 upbm affinity estimate (log intensity, higher = more binding, comparable within an allelic series)
40 | CGGGCAGC | 10.6 upbm affinity estimate (log intensity, higher = more binding, comparable within an allelic series) | 10.5 upbm affinity estimate (log intensity, higher = more binding, comparable within an allelic series)

Row | Sequence | binding signal (NKX3-2 [1]) | binding signal (NKX3-2 [2])
41 | ACCACGGC | 10.5 upbm affinity estimate (log intensity, higher = more binding, comparable within an allelic series) | 10.5 upbm affinity estimate (log intensity, higher = more binding, comparable within an allelic series)
42 | AGCACTTC | 12.4 upbm affinity estimate (log intensity, higher = more binding, comparable within an allelic series) | 12.4 upbm affinity estimate (log intensity, higher = more binding, comparable within an allelic series)
43 | ATCCCGCC | 10.7 upbm affinity estimate (log intensity, higher = more binding, comparable within an allelic series) | 10.7 upbm affinity estimate (log intensity, higher = more binding, comparable within an allelic series)
44 | TAAGAACA | 11.4 upbm affinity estimate (log intensity, higher = more binding, comparable within an allelic series) | 11.5 upbm affinity estimate (log intensity, higher = more binding, comparable within an allelic series)
45 | GAGTAGAC | 11.6 upbm affinity estimate (log intensity, higher = more binding, comparable within an allelic series) | 11.6 upbm affinity estimate (log intensity, higher = more binding, comparable within an allelic series)
46 | AGGAAAAA | 10.5 upbm affinity estimate (log intensity, higher = more binding, comparable within an allelic series) | 10.6 upbm affinity estimate (log intensity, higher = more binding, comparable within an allelic series)
47 | CACTCTCG | 11.9 upbm affinity estimate (log intensity, higher = more binding, comparable within an allelic series) | 12 upbm affinity estimate (log intensity, higher = more binding, comparable within an allelic series)
48 | ACCAAGAG | 11.7 upbm affinity estimate (log intensity, higher = more binding, comparable within an allelic series) | 11.8 upbm affinity estimate (log intensity, higher = more binding, comparable within an allelic series)
49 | GCCGTGCC | 10.6 upbm affinity estimate (log intensity, higher = more binding, comparable within an allelic series) | 10.6 upbm affinity estimate (log intensity, higher = more binding, comparable within an allelic series)
50 | GAAGTGTC | 12.2 upbm affinity estimate (log intensity, higher = more binding, comparable within an allelic series) | 12.3 upbm affinity estimate (log intensity, higher = more binding, comparable within an allelic series)
51 | CCCACTTC | 12.7 upbm affinity estimate (log intensity, higher = more binding, comparable within an allelic series) | 12.8 upbm affinity estimate (log intensity, higher = more binding, comparable within an allelic series)
52 | CGGGTTAG | 10.5 upbm affinity estimate (log intensity, higher = more binding, comparable within an allelic series) | 10.5 upbm affinity estimate (log intensity, higher = more binding, comparable within an allelic series)
53 | AAGGAGTG | 11.9 upbm affinity estimate (log intensity, higher = more binding, comparable within an allelic series) | 12 upbm affinity estimate (log intensity, higher = more binding, comparable within an allelic series)
54 | AAGTGGGA | 12.6 upbm affinity estimate (log intensity, higher = more binding, comparable within an allelic series) | 12.6 upbm affinity estimate (log intensity, higher = more binding, comparable within an allelic series)
55 | AGAAGTGG | 12.5 upbm affinity estimate (log intensity, higher = more binding, comparable within an allelic series) | 12.7 upbm affinity estimate (log intensity, higher = more binding, comparable within an allelic series)
56 | CGGGTCGA | 10.6 upbm affinity estimate (log intensity, higher = more binding, comparable within an allelic series) | 10.6 upbm affinity estimate (log intensity, higher = more binding, comparable within an allelic series)
57 | GCCCGGCC | 10.3 upbm affinity estimate (log intensity, higher = more binding, comparable within an allelic series) | 10.2 upbm affinity estimate (log intensity, higher = more binding, comparable within an allelic series)
58 | CCAGGTTA | 10.6 upbm affinity estimate (log intensity, higher = more binding, comparable within an allelic series) | 10.8 upbm affinity estimate (log intensity, higher = more binding, comparable within an allelic series)
